# Reference: PubChem BioAssay AID651593 (National Center for Advancing Translational Sciences (NCATS), 2012)
# In all, about 1,100 compounds went through this assay and about 860 (78%) were called active. Not shown: some 19% with an inconclusive outcome. So high a share suggests a set chosen from earlier hits. The list shows a part of the results. A number with no mark means an inactive call. The call rests on the fitted dose curve; in most records, active means well fitted activation curve with a large enough effect; inconclusive means small, poorly fitted or top-dose-only effect; inactive means flat fitted curve, though single readings scatter.
# Experiment: qHTS of Nrf2 Activators: Hit Validation in Primary Assay; further: nearly all actives have a fitted effect of over 70% in size; on activation: 0% is about no effect
# Conditions: Nrf2/ARE reporter cell assay; Potency: activation; series mostly up to 46.1 µM; activation: at the top concentration
# How it was run: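 AREc32 cells stably carrying an ARE-driven firefly luciferase, plated overnight, then exposed 24 h at 37 °C to compounds at several concentrations. ARE activation read as luminescence with Steady-Glo after 30 min at room temperature.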
# Potency means the concentration at half of the fitted maximal effect.
Structure (SMILES),Potency,activation [%]
CCOC(=O)c1cnc(-c2ccccc2)nc1-c1ccccc1,9.2 µM (active),
CCn1c(SCC(=O)N/N=C/C=C\c2ccco2)nc2ccccc21,1.84 µM (active),
Cc1cc(N2CCOCC2)n2nc(-c3cccc(F)c3)cc2n1,1.46 µM (active),
Cc1ccc(-c2nc3sc(C#N)c(N)n3c(=O)c2C#N)cc1,8.2 µM (active),
C(=N\Nc1nc2ccccc2[nH]1)/c1c[nH]c2ccccc12,16.4 µM (active),
CCc1ccc(/C=C/c2c([N+](=O)[O-])c(=O)n(C)c(=O)n2C)cc1,11.6 µM (active),
COc1ccc2[nH]c3c(NCc4ccco4)ncnc3c2c1,2.59 µM (active),
COC(=O)c1scc(C)c1NC(=O)c1ccc(Cl)cc1,3.66 µM (active),
O=C(Nc1ccccc1F)c1cc(-c2ccco2)nc2ccccc12,2.06 µM (active),
Clc1nnc(NN=C2CCCC2)c2ccccc12,4.61 µM (active),
CCN(C(=O)Cn1nnc2sc(-c3ccccc3)cc2c1=O)c1cccc(C)c1,2.31 µM (active),
Cc1ccc(N=C2NC(=O)S/C2=C\c2ccco2)cc1,7.31 µM (active),
Cc1cc(C)cc(NC(=O)/C=C/c2ccc([N+](=O)[O-])s2)c1,2.31 µM (active),
CCN1CCN(c2sc(S(C)(=O)=O)nc2S(=O)(=O)c2ccc(Cl)cc2)CC1,14.6 µM (active),
Nc1nccc(-c2ccc(-n3cccc3)cc2)n1,13 µM (active),
N#Cc1c(-c2ccco2)cc(-c2ccc(F)cc2)nc1N,2.31 µM (active),
O=C1/C(=C\c2ccc(Cl)cc2)CCC1CNc1ccc(Cl)cc1 (stereo not drawn),3.66 µM (active),
C/C(=N\Nc1ccccn1)c1cccs1,14.6 µM (active),
Cc1cc(C)n2nc(/C(C#N)=C/c3ccccn3)c(C#N)c2n1,18.4 µM (active),
Fc1cccc(Cl)c1/C=N/Nc1ccccn1,4.11 µM (active),
COC(=O)c1c(NC(=O)c2ccccc2)sc(C(N)=O)c1C,1.46 µM (active),

Structure (SMILES),Potency,activation [%]
COC(=O)C1=C(C)N(C)C(=O)/C1=C\c1ccco1,2.06 µM (active),
Cc1ccc(C)c(NC(=O)COC(=O)c2cc(=O)c3ccccc3o2)c1,20.6 µM (active),
C[n+]1c2n(c3ccccc31)N=C(c1ccccc1)CS2,2.91 µM (active),
N#C/C(=C\C=C\c1ccccc1)C(=O)NCc1cccnc1,2.31 µM (active),
C#CCOc1ccc(/C=C2\SC(=S)N(Cc3cccnc3)C2=O)cc1,4.61 µM (active),
COC(=O)c1cc2c(s1)-c1cc(F)ccc1OC2,9.2 µM (active),
Cc1ccc2nsnc2c1NC(=S)NC(=O)c1ccco1,4.61 µM (active),
COc1cc(OC)cc(C(=O)O/N=C(\N)c2cccc(C)c2)c1,,21.2
O=C(CSc1nnc(-c2cccnc2)o1)c1cc2ccccc2oc1=O,18.4 µM (active),
COc1cc(/C=N/Nc2nc3ccccc3s2)ccc1OC(=O)c1ccccc1F,4.61 µM (active),
COc1ccc(C(C#N)=C2C=CC(=NO)C=C2)cc1,1.3 µM (active),
NC(=O)c1oc2ccccc2c1NC(=O)c1ccco1,2.31 µM (active),
O=C(NCc1ccccc1)c1c(Cl)nc(Cl)c(Cl)c1Cl,2.91 µM (active),
N#Cc1ccccc1N/C=C/C(=O)c1ccc(Cl)cc1,2.31 µM (active),
O=C(Nc1nnc(-c2cccs2)s1)c1cccc(F)c1,2.31 µM (active),
O=[N+]([O-])c1cccc2ccc(/C=C/c3cccc(Br)c3)nc12,1.84 µM (active),
CSc1nc(Oc2ccc(Cl)cc2)c2sccc2n1,6.51 µM (active),
O=C(Nc1cc(Cl)ccc1-n1cncn1)c1ccco1,10.3 µM (active),
O=C(Nc1nnc(-c2ccccc2F)s1)C1CCCO1 (stereo not drawn),7.31 µM (active),
CN1CCCC1CCNc1ccc2c(=O)c3ccccc3oc2c1 (stereo not drawn),2.06 µM (active),
COc1ccc(Cc2c(-c3ccccc3)nc3c4ccccc4ccn23)c(C)c1,6.51 µM (active),

Structure (SMILES),Potency,activation [%]
CC1=NC(=O)C(N=Nc2cccc(O)c2)N1c1ccccc1 (stereo not drawn),7.31 µM (active),
c1ccc(N2CC3CCc4ccccc4C3=N2)cc1 (stereo not drawn),5.8 µM (active),
Nc1ccccc1C=C1Cc2ccccc2C1=O,3.66 µM (active),
CCOC(=O)C(=Cc1ccccc1OC)C(=O)OCC,16.4 µM (active),
O=[N+]([O-])c1cc(-c2nc(-c3ccccc3)no2)ccc1NCc1cccnc1,2.31 µM (active),
O=C(Nc1ccccc1C(=O)N/N=C/c1ccco1)c1ccc(F)cc1,2.31 µM (active),
CCc1nn2c(-c3ccco3)ccnc2c1-c1ccccc1,,9.08
Cc1cc(NC(=O)CC(C)(C)C)nc2c1c(=O)oc1ccccc12,3.66 µM (active),
O=c1cc(-c2cccc(Br)c2)oc2cccc(O)c12,5.8 µM (active),
O=C(N=Nc1c(O)[nH]c2ccccc12)c1ccco1,2.31 µM (active),
CNc1ccc(-c2nc(-c3ccco3)no2)cc1[N+](=O)[O-],1.84 µM (active),
FC(F)(F)c1cc(-c2cccs2)nc(-n2cc(Br)cn2)n1,1.3 µM (active),
CC(/C=N/NC(=O)Cc1cccn1C)=C\c1ccco1,1.46 µM (active),
Clc1ccc(-c2nnc(-c3cccc4ccccc34)o2)cc1,1.84 µM (active),
O=C(Nc1ncc2c(n1)CC(c1ccco1)CC2=O)c1ccc(Cl)cc1 (stereo not drawn),9.2 µM (active),
Brc1ccc(C2=CC(c3ccco3)n3nnnc3N2)cc1 (stereo not drawn),9.2 µM (active),
COc1ccc(Cl)cc1NC(=O)C1COc2ccccc2O1 (stereo not drawn),2.91 µM (active),
O=c1cc(-c2ccccc2Cl)oc2c(Br)ccc(O)c12,6.51 µM (active),
O=C1C2C(C(=O)N1/N=C/c1ccc([N+](=O)[O-])o1)C1C=CC2C12CC2 (stereo not drawn),18.4 µM (active),
O=C(/C=C/c1ccco1)Nc1cccc2cccnc12,0.82 µM (active),
COC(=O)c1cc(S(=O)(=O)C(C)C)c(S(C)=O)s1 (stereo not drawn),20.6 µM (active),
